STAT1 act: increases IFN-gamma driven STAT1 reporter signal; 200,000 tested, 2.6% active; activation (% of control), % at 5.5 µM; AID 932; NIH 3T3 STAT1-luciferase reporter, luminescence; 100% = IFN-gamma alone, no compound;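 active = activation above the screen-wide mean activation plus 3 SD, cut at about 130% in these data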;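 also: raw ratio to IFN-gamma control signal so 100% means no change and 0% no light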
Hsp70 activator: Hsp70 transcriptional activation, primary screen; AID 1203; activation, % at 10 µM; HeLa Hsp70 promoter luciferase reporter, luminescence; scaled: vehicle 0, proteasome-inhibitor control 100%; 200,000 tested, 0.04% active;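 active = activation above the mean across all tested compounds plus 3 SD, cutoff set per campaign, cut at about 5.5% in these data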;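 also: 100% = MG132 at 30 µM as the positive control and 0% = DMSO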
NF-kB neuron act: compounds increasing NF-kB expression in human neuronal cells; NF-kB reporter expression; active compounds read high; fold change at 12.5 µM; 190,000 tested, 1.6% active; AID 1239; in the data active = fold change above about 3.3
APP 5'UTR act: APP 5'UTR luciferase reporter activation; SH-SY5Y APP 5'UTR luciferase reporter, luminescence; zero percent = DMSO vehicle wells; activation, % at 2 µM; 190,000 tested, 1% active; AID 1276;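 active = activation above a set limit, based on mean plus 3 SD of controls, cut at about 140% in these data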
Wee1 stabilizer: blocks degradation of human Wee1 kinase. P30291. HeLa Luc-Wee1K328M stability, luciferase luminescence; 100% = proteasome inhibitor MG132 effect. reporter increase, % at 5 µM. 220,000 tested, 1.2% active. AID 1321;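 active = activation above the mean of all tested compounds plus 3 SD, set per screening run, cut at about 8.8% in these data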;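 also: cells exposed to compound for 20 h before luminescence read; 0% = DMSO alone and 100% = MG132 at 30 µM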
Target sequence (P30291 whole entry K328M): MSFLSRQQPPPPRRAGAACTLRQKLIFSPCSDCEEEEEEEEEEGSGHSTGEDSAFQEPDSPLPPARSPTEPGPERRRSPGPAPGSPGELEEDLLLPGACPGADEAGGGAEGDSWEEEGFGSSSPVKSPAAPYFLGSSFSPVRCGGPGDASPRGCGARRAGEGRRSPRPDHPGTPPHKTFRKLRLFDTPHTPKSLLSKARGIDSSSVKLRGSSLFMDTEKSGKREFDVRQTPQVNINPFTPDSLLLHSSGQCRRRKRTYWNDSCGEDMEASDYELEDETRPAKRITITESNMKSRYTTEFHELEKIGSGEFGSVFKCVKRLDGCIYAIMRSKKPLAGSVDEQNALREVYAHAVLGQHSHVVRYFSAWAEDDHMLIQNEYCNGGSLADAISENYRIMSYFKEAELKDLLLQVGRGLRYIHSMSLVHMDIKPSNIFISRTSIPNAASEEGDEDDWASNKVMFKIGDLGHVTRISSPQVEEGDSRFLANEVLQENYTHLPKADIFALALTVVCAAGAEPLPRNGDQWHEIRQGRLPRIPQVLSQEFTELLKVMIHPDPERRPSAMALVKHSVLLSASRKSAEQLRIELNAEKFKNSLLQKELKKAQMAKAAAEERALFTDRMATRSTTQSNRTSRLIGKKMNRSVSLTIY
APP transl inh: APP translation inhibition; SH-SY5Y APP 5'UTR-luciferase reporter, luminescence; 190,000 tested, 0.82% active; inhibition, % at 2 µM;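 active = inhibition above a set limit, derived from the sample mean plus 3 SD, cut at about 45% in these data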
Active calls of the source: *; x = not tested or not shown. Sampled rows, rich in hits. Any-hit rate of the full collection: about 4.8%.

SMILES	STAT1 act	Hsp70 activator	NF-kB neuron act	APP 5'UTR act	Wee1 stabilizer	APP transl inh
Cc1cc2ncc(-c3cccc(Cl)c3)cn2n1	128.8*	-0.2	1.88	48.8	-1.4	-48.8
Cc1ccc(S(=O)(=O)c2c(N)n(NC(=O)c3ccco3)c3nc4ccccc4nc23)cc1	104.4	-0.3	0.98	-6.5	1.8	6.5
O=[N+]([O-])c1cccn2cc(-c3ccc(Br)cc3)nc12	140.0*	-0.1	x	63.5	9.8*	-63.5
O=C(COC(=O)c1ccc(F)cc1)Nc1cc(S(=O)(=O)N2CCOCC2)ccc1N1CCCC1	93.8	-0.1	1.32	13.0	-2.5	-13.0
CCCOc1ccc(S(=O)(=O)NCCN2CCOCC2)c2ccccc12	100.6	-0.3	1.01	4.5	-2.4	-4.5
Cc1ccc(C(=O)Nc2ncc(C)s2)o1	134.8*	-0.2	2.99	29.8	0.8	-29.8
O=C(N/N=C/c1ccc2cccc(OCc3ccccc3)c2n1)c1ccc(Br)cc1	103.0	-0.3	0.53	-8.3	2.1	8.3
O=C(Nc1cccc(Cl)c1)N1CCSc2cc(Cl)ccc21	111.2	-0.2	1.15	-2.6	1.9	2.6
S=C(NC1CCCCC1)NC1CC2C=CC1C2 (configuration not stated)	x	x	x	x	9.2*	x
Cc1ccc(N2CC(C(N)=O)CC2=O)cc1C (configuration not stated)	99.7	-0.1	1.18	-13.7	2.8	13.7
CCOC(=O)c1ccc2nc(NC(=O)c3ccco3)sc2c1	112.4	-0.2	4.63*	276.8*	2.6	-276.8
CCOCCNC(=O)c1ccc2c3c(cccc13)CC2	97.1	-0.2	1.26	-9.3	-0.9	9.3
O=c1cccc2n1Cc1cc3ccccc3nc1-2	134.6*	0.0	3.09	67.5	0.5	-67.5
Cn1c(SCc2nn[nH]n2)nc2c1c(=O)n(Cc1ccccc1Cl)c(=O)n2C	97.8	-0.4	1.21	-5.6	-1.9	5.6
CCOCCCn1cnc2c3cc(F)ccc3n(C)c2c1=O	x	x	x	x	-0.9	x
O=C(c1cc(-c2ccc(Cl)cc2)on1)N1CCOCC1	143.7*	0.7	5.05*	158.5*	-1.0	-158.5
CCC(C)SCc1nc2ccccc2[nH]1 (configuration not stated)	92.0	-0.2	1.36	0.1	2.6	-0.1
O=C(c1cc2ccccc2oc1=O)N1CCSC1c1ccco1 (configuration not stated)	103.0	-0.2	0.94	11.5	-0.4	-11.5
Cc1ccc(OCc2nc(-c3cccs3)no2)c([N+](=O)[O-])c1	98.4	0.1	11.2*	197.9*	2.3	-197.9
COc1ccc(N(C(=O)c2ccccc2C)S(=O)(=O)c2cccs2)cc1	96.0	-0.4	3.17	-93.4	1.4	93.4*
c1cc2c(cc1C1=NNC(=NC3CC3)SC1)OCCO2	12.3	-0.6	0.26	-51.0	-5.9	51.0*
Cc1ccc(S(=O)(=O)N(C)C)cc1-n1c(SCC(=O)Nc2ccc(F)cc2Cl)nc2ccccc2c1=O	101.8	-0.3	0.42	-10.6	8.9*	10.6
Cn1c(N)c(N2CCCCC2)c(=O)n(CC(=O)Nc2ccc(Cl)c(Cl)c2)c1=O	103.3	-0.2	0.9	8.2	1.4	-8.2
Cc1ccsc1/C=N/NC(=O)c1cccs1	133.8*	0.0	2.1	29.2	1.5	-29.2
CC(C)N=C(NS(=O)(=O)c1ccc(Br)cc1)c1ccc(Cl)cc1	99.1	-0.1	x	9.2	2.4	-9.2
SMILES	STAT1 act	Hsp70 activator	NF-kB neuron act	APP 5'UTR act	Wee1 stabilizer	APP transl inh
CCOC(=O)COc1nc(-c2ccco2)cc(-c2ccco2)c1C#N	x	x	x	x	-1.6	x
N/C(=N\OC(=O)c1ccc(Cl)cc1Cl)c1ccc(Cl)cc1	127.5	0.2	1.51	15.2	3.3	-15.2
O=C(NC1=NCCS1)c1ccc(Br)s1	137.5*	-0.2	3.13	116.8	8.5	-116.8
Cc1cc(C)nc(NC(=O)CSc2ncccn2)n1	95.7	-0.2	1.05	-11.6	-3.5	11.6
O=S(=O)(c1ccccc1)c1nc(-c2ccco2)oc1NCc1cccnc1	97.0	-0.5	1.15	-4.4	6.3	4.4
CCOC(=O)C(C)Sc1nc(-c2ccco2)cc(C(F)(F)F)c1C#N (configuration not stated)	96.2	-0.1	1.05	-7.8	9.9*	7.8
O=C(Cn1cnc2ccccc2c1=O)c1ccc(Br)cc1	143.8*	1.1	2.88	36.9	0.4	-36.9
CNc1oc(-c2ccco2)nc1C#N	103.4	-0.2	1.09	-7.5	0.3	7.5

Screening results (PubChem)
